JMJD2A Tudor – JMJD2A Tudor domain (human) inhibition; O75164; AlphaScreen JMJD2A-Tudor / H3K4me3 peptide binding; Potency, µM (titrated, usually from 114 µM), without a hit: at the top dose activity change, negative = inhibition, hits mostly inhibitors; hit rate 4.4% among 390,000; also: % is scaled to controls: 0 for no effect and ±100 for the full control effect; nearly all actives have a fitted effect of over 50% in size
BAZ2B inh – blocks human BAZ2B | AlphaScreen BAZ2B-H3K14Ac peptide displacement | Potency, µM (titrated, usually from 114 µM), for inactives: at the highest dose activity change, negative = inhibition, usual class: inhibitors | hit rate 4.4% among 360,000 | Q9UIF8; also: % is scaled to controls: 0 for no effect and ±100 for the full control effect; nearly all actives have a fitted effect of over 60% in size
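In this displacement format the biotinylated H3(5-23) peptide acetylated at Lys14 serves as ligand at 50 nM, with BAZ2B at 50 nM in PBS pH 7.4 containing 0.01% Tween-20. Donor and acceptor beads are 10 ug/mL final.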
Sfp inh – blocks B. subtilis Sfp PPTase activity | Q9F4F7 | Biochemical Sfp PPTase activity, qHTS | Potency, µM, inactives show largest response in the series, negative = inhibition, actives largely listed as inhibitors | hit rate 3.5% among 310,000;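 also: the enzyme is Sfp with the accession as filed and its product quenches rhodamine fluorescence; 0% = enzyme reaction without inhibitor and -100% = no enzyme wells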
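Buffer: 50 mM Hepes-Na pH 7.6, 10 mM MgCl2, 0.01% Nonidet P-40, 0.01% BSA. Enzyme 15 nM, pre-exposed to compound 15 min; substrates then added and fluorescence change tracked over 30 min.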
L3MBTL1 inh – L3MBTL1 (human) inhibition. Q9Y468. AID 485360. Potency, µM (highest dose often 57.1 µM), for inactives: at the top dose activity, negative = inhibition, usual class: inhibitors. AlphaScreen L3MBTL1–H3K9me1 peptide binding. hit rate 0.66% among 230,000; also: % is scaled to controls: 0 for no effect and ±100 for the full control effect; nearly all actives have a fitted effect of over 60% in size
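First, the protein-peptide complex forms for 30 min at room temperature (L3MBTL1 50 nM, biotinylated H3K9me1 peptide 75 nM). Next, compounds are pin-transferred and incubated 30 min. Finally, AlphaScreen beads are added and read after 30 min.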
G9a inh – inhibitors of human histone lysine methyltransferase G9a; G9a H3K9 monomethylation, AlphaScreen, 2 h; Q96KQ7; hit rate 8.8% among 350,000; Potency, µM (titrated, usually from 102 µM), without a hit: top-dose activity, negative = inhibition, actives largely listed as inhibitors; also: % is scaled to controls: 0 for no effect and ±100 for the full control effect; nearly all actives have a fitted effect of over 75% in size
Target sequence (Q96KQ7 913-1193 limits assumed): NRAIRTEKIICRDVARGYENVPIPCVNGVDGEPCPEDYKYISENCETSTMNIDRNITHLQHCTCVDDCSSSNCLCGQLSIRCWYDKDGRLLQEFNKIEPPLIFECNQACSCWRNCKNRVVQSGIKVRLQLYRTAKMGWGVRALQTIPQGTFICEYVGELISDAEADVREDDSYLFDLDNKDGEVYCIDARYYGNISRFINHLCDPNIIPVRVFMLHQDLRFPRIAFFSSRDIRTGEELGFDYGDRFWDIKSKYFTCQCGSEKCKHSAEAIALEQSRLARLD
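Enzyme 20 nM + cpd, 15 min RT; add b-H3K9 pep 500 nM / SAM 20 uM; 2 h RT; anti-H3K9me1 Ab 0.5 ug/mL + SA donor / anti-rabbit acceptor beads 20 ug/mL each, 10 min; AlphaScreen read.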
HP1b chromo inh – inhibitors of HP1-beta chromodomain binding to methylated histone tails; hit rate 0.56% among 390,000; P83916; AlphaScreen HP1-beta / biotin-H3K9me3 peptide binding; Potency, µM (titrated, usually from 114 µM), inactives show at the highest dose activity change, negative = inhibition, actives largely listed as inhibitors; also: nearly all actives have a fitted effect of over 70% in size
Target sequence (P83916 whole entry, looked up): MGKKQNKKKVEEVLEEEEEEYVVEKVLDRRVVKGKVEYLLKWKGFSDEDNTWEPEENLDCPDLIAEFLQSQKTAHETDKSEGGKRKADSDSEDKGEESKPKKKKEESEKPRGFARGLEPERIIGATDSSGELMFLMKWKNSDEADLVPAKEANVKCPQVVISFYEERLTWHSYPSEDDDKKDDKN
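HP1-beta protein (50 nM final) preincubated 30 min at room temperature with biotinylated H3(1-18)K9me3 peptide (50 nM) in PBS pH 7.4, 0.01% Tween-20, then compound added for 30 min. AlphaScreen streptavidin donor/nickel chelate acceptor beads (10 ug/mL final), 30 min dark, luminescence read.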
An asterisk follows results filed as active; ? = inconclusive; · = no result given; ! = repeats disagree; [ ] = dose if it differs, or a comment. Only some compounds are listed: those with a hit (about 12% of all), similar ones and a draw of the others. Calls follow the shape of the dose curve; as a rule, active = well fitted curve in the direction sought with a large enough effect; inconclusive = small, poorly fitted or top-dose-only effect, or another doubt; inactive = no such curve, though single readings can be large; an effect the other way counts as inactive or inconclusive. Potency is read from the fitted curve at half-maximal effect.

SMILES	JMJD2A Tudor	BAZ2B inh	Sfp inh	L3MBTL1 inh	G9a inh	HP1b chromo inh
COCCN(CCOC)c1nc(C)nc2c1nc(-c1ccccc1)n2CCN(C)C	·	·	13.6%	·	·	·
COC(=O)CSC1=C(C#N)C(c2ccc(C(C)C)cc2)CC(=O)N1 (centres undefined)	-32.4%	8.3%	0.2%	·	?	15.9%
C/C(=N\Nc1ccc(C(=O)c2c(C)cc3ccccn23)cc1[N+](=O)[O-])c1ccc(O)cc1	?	?	20µM*	·	?	?
O=C1Nc2ccc(Br)cc2C1Cc1ccccc1F (centres undefined)	-12.3%	1.1%	5.2%	10.9%	·	44.3%
Cc1ccnc2nc(NC(=O)c3ccccc3Cl)nn12	-19.5%	0.3%	·	·	6.9%[59 µM]	14.8%
CCN(CC)c1cccc(OCC(=O)N2c3ccccc3CC2C)c1 (centres undefined)	?	?	·	-17.7%	10µM*	-14.9%
Cc1ccccc1NC(=O)CSc1nc2ncc(Cl)cc2[nH]1	0.0%	-7.5%[57.1 µM]	-6.6%	·	?	45.1%
Cc1nn(-c2ccc(F)cc2)c(-n2cccc2)c1C(=O)N1CCN(c2ccccc2F)CC1	-32.4%	-11.4%	·	·	-28.6%[59 µM]	22.8%
CCSc1ncc(Cl)c(C(=O)N2CCN(c3ccccc3OC)CC2)n1	-19.4%	-7.4%	·	·	-6.4%[59 µM]	2.7%
COc1ccc(OC)c(/C=C2\SC(=S)N(C(C(=O)O)c3ccccc3)C2=O)c1 (centres undefined)	-27.6%	-32.7%	56.2µM*	-23.1%	·	5.8%
COc1cc(OC)cc(C(=O)NC(C(=O)Nc2ccc(N3CCOCC3)cc2)C(C)C)c1 (centres undefined)	-13.7%	-3.3%	·	-7.8%	50.1µM*	13.5%
COc1cc(NC(=S)Nc2ccccn2)c(OC)cc1Cl	-6.2%	-16.4%	1.0%	2.1%	-34.3%	46.9%
CCOC(=O)C1=C(CSc2nc3c(cc2C#N)CCC3)OC(N)=C(C#N)C1c1ccccc1 (centres undefined)	25.1µM*	-0.3%	20µM*	2.9%	-1.4%[59 µM]	-14.3%
CN(C)CCn1c(=S)[nH]c2ccccc2c1=O	50.1µM*	-1.1%	?	·	?	?
O=C(Nc1ccc(N2CCOCC2)cc1N1CCOCC1)c1ccccc1	-13.0%	·	·	-14.8%	·	4.6%
CC(=O)c1cccc(Nc2nc(=O)c3cccnc3s2)c1	-9.0%	-5.2%	19.0%	·	50.1µM*	26.2%
CCOC(=O)c1c(N)sc2c1CCC1C(=O)N(C3CCCCC3)C(=O)C21 (centres undefined)	-24.7%	-6.4%	20µM*	3.6%	?	-26.0%
COc1ccc(NC2CCCN(C(=O)c3ccc(C(C)=O)s3)C2)cc1 (centres undefined)	-14.3%	-38.7%	5.5%	·	50.1µM*	34.7%
COc1cc(-c2nc(-c3ccccc3)c(-c3ccc(Br)cc3)[nH]2)cc(OC)c1O	44.7µM*	28.2µM*	·	·	10µM*	?
CC(NC(=O)C1CCCN(C(=O)c2ccc(Cl)cc2)C1)c1cccc(C(F)(F)F)c1 (centres undefined)	3.4%	-4.7%	·	3.6%	?	6.6%
CC(=O)c1nc2ccccc2n1S(=O)(=O)c1ccc(Cl)cc1	-24.4%	56.2µM*	7.8%	4.0%	-118.8%	28.2%
COc1ccc(Br)cc1C(=O)NC(=S)Nc1ccc(CN2CCOCC2)cc1	?	25.1µM*	?	·	-8.4%[0.0925 µM]	-1.3%
CCCCCCCC/C=C\CCCCCCCCN	·	·	17.2%	·	5.5%[12.7 µM]	·
COc1ccccc1Nc1nnc(SCc2nnc(-c3cc(OC)c(OC)c(OC)c3)o2)s1	?	-28.4%	-3.4%	-11.7%	14.1µM*	5.6%
CCCCN1C[C@H](C)[C@@H](CC(=O)NCc2ccccc2)C1=O	-11.4%	-25.0%	16.6%	0.2%	44.7µM*	62.0%
SMILES	JMJD2A Tudor	BAZ2B inh	Sfp inh	L3MBTL1 inh	G9a inh	HP1b chromo inh
Cc1cc(C)c2c(CC(=O)N(Cc3ccccc3)C3CCS(=O)(=O)C3)coc2c1 (centres undefined)	-21.9%	-22.3%	·	·	-21.9%[59 µM]	28.0%
CCCC(=O)Nc1ccc(NC(=S)NC(=O)c2cccs2)cc1	-11.7%	?	-14.6%	1.7%	31.6µM*	39.0%
C[C@@H](C(=O)Nc1ccc2ccccc2c1)[C@H]1C[C@]1(C)[C@H](N)c1ccccc1	-11.0%	·	-6.7%	·	·	10.4%
CC1CCN(c2nn3c(=O)c(C(=O)NCCc4ccccc4)cnc3s2)CC1	0.6%	2.5%	·	·	4.9%[59 µM]	21.0%
Cc1cc(OC(=O)c2ccco2)c(Sc2ccccc2[N+](=O)[O-])c(=O)o1	?	?	?	0.2%	31.6µM*	-6.7%
CC[C@H](C)[C@@H](NC(=O)O[C@H]1C(=O)c2cc(OC)ccc2O[C@@H]1c1ccc(OC)c(Br)c1)C(=O)OC	·	·	-17.0%	·	·	·
Cc1cc2c(s1)c1cnn(Cc3ccccc3F)c(=O)c1n2Cc1ccccc1F	2.7%	·	·	·	·	·
COCCCNC(=S)NNC(=S)Nc1ccc(OC)cc1	1.78µM*	-16.7%	50.1µM*	·	·	?
COC(=O)c1ccc(OC(=O)CS(=O)c2ccccc2[N+](=O)[O-])cc1 (centres undefined)	-3.1%	-10.2%	-11.4%	7.1%	·	32.5%
Cc1cccc(Cn2c(SCc3ccc(C(=O)NCCc4ccccc4)cc3)nc3cccnc32)c1	-16.5%	-4.2%	·	·	-47.8%[59 µM]	32.7%
O=C(CC1C(=O)NCCN1Cc1ccc(F)cc1Cl)NCc1ccon1 (centres undefined)	-9.7%	-15.8%	18.1%	·	31.6µM*	42.6%
CC(=O)O[C@@H]1CC[C@@]2(C)[C@H](C1)[C@H](OC(C)=O)C[C@@H]1[C@@H]2C[C@H]2[C@@H]3CN4C[C@H](C)CC[C@H]4[C@H](C)[C@H]3CC[C@@]12O	·	·	-0.2%	·	·	·
COc1ccc(OC)c(-c2csc(NC(=O)Cc3ccc(F)cc3)n2)c1	?	-38.8%	21.5%	·	-15.8%	-14.3%
CC(C)C[C@@H](CC(=O)N[C@@H](CCCN)CC(=O)N[C@@H]1CCNC[C@H]1C(=O)N[C@H](CC(=O)N[C@@H](CCC(=O)O)CC(=O)O)Cc1c[nH]c2ccccc12)NC(=O)[C@@H]1CNCC[C@H]1N	·	·	-4.5%	·	·	·
COc1ccccc1N1CCN(CCn2c(=O)c3c(c4ccccc4n3C)n(C)c2=O)CC1	·	·	15.3%	·	35.8%[59 µM]	·
O=[N+]([O-])c1ccc(N2CCOCC2)c(S(=O)(=O)N2CCOCC2)c1	-13.9%	·	19.2%	·	-34.1%	30.5%
CCOc1ccc(OCCCCNC(C)(C)C)cc1	35.5µM*	50.1µM*	?	4.0%	22.4µM*	-4.6%
CN1/C(=C\C(=O)c2cccs2)Sc2ccccc21	27.3%	8.8%	50.1µM*	52.2%	11.9%	163.5%
CCCC(=O)N(c1ccc2oc3c(c2c1)CCCC3)S(=O)(=O)c1ccc(CC)cc1	-9.7%	-13.3%	·	·	1.3%[59 µM]	4.7%
Cn1cc(Cl)c(C(=O)NC2CCCCCC2)n1	-7.6%	-4.8%	12.8%	-3.8%	19.4%[12.7 µM]	0.1%
CCCOC(c1ccccc1)(c1ccccc1)C(Oc1nc(C)cc(C)n1)C(=O)O (centres undefined)	-4.0%	-15.9%	2.6%	·	70.8µM*	30.7%
CN(C)S(=O)(=O)c1ccc2c(c1)N(CC(=O)N1CCN(c3ccccc3F)CC1)CCS2	-20.1%	-22.9%	·	·	-1.7%[59 µM]	7.4%[57 µM]

Screening results deposited in PubChem BioAssay by National Center for Advancing Translational Sciences (NCATS).
